Experiment [1] can be described thus: NCI Yeast Anticancer Drug Screen. Data for the rad50 strain (AID 155).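 Note: 0% = growth of vehicle-only cultures of the same strain.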 The note with it: S. cerevisiae rad50 strain growth inhibition, stronger effect = higher value. In a few lines: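 Vehicle-treated cultures provide the reference for the growth inhibition reported for compound-exposed, repair-deficient yeast.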
Experiment [2] can be described thus: NCI Yeast Anticancer Drug Screen. Data for the mec2-1 strain (AID 157). The settings on record: S. cerevisiae mec2-1 strain, stronger effect = higher value. In a few lines:
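Cells of the genetically defined mec2-1 yeast strain are incubated with test compound. Inhibition of growth is calculated against vehicle-treated controls.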

A short description of experiment [3]: NCI Yeast Anticancer Drug Screen. Data for the sgs1 mgt1 strain (AID 161).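 Note: 0% = growth of cultures given vehicle only.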 The settings on record: S. cerevisiae sgs1 mgt1 strain, stronger effect = higher value. In a few lines:
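Read-out: growth inhibition vs vehicle controls. Cells: mutant yeast strain deficient in DNA damage repair.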

Experiment [4] can be described thus: NCI Yeast Anticancer Drug Screen. Data for the cln2 rad14 strain (AID 165).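 Note: 0% = growth equal to vehicle treated cultures.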 The settings on record: S. cerevisiae cln2 rad14 strain, stronger effect = higher value. In outline: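 The screen exposed genetically defined yeast (cln2 rad14) to test compounds and scored growth inhibition relative to vehicle-treated controls.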
Experiment [5] can be described thus: NCI Yeast Anticancer Drug Screen. Data for the bub3 strain (AID 167). The settings on record: S. cerevisiae bub3 mutant strain, stronger effect = higher value. In outline:
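Mutant yeast screening strain plus compound; vehicle-treated cultures serve as the 0% inhibition reference.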

Experiment [6] in a line: NCI Yeast Anticancer Drug Screen. Data for the mlh1 rad18 strain (AID 175). The note with it: S. cerevisiae mlh1 rad18 strain growth inhibition, stronger effect = higher value. In a few lines: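 Compound-treated yeast growth, normalised to vehicle controls. Strain bears defined DNA repair mutations.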
Setting [7] is: at 5.0 µM (retest, dose inferred, filed as 0.5).
[8] abbreviates: at 50.0 µM (retest, dose inferred, filed as 5.0).

This passage reports growth inhibition results from PubChem BioAssay (NCI).

About 79,000 compounds went through this panel and 15% of them were active in at least one assay; those are over-represented in the sample as a whole. Unmarked numbers belong to inactive results. Activity calls are given as the source filed them. Cut-off read from the data, not from the text of the source: active = growth inhibition above about 70%; inactive = the rest.

As to `CCO/C=C1N=C(/C=C/c2ccc(Cl)cc2)OC/1=O`, the growth inhibition in experiment [1] (setting [7]) was 5%; in experiment [1] (setting [8]) it was 31%; in experiment [1] (at 50.0 µM) it was 28.4%; in experiment [2] (setting [7]) it was 7%; in experiment [2] (setting [8]), 13%; in experiment [2] (at 50.0 µM) it was 32.8%. Moreover, the growth inhibition in experiment [3] (setting [7]) is 14%; in experiment [3] (setting [8]) it was 19%; in experiment [3] (at 50.0 µM), 47%; in experiment [4] (setting [7]), 8%; in experiment [4] (setting [8]), 43%; in experiment [4] (at 50.0 µM) it was -38.7%. Besides, the growth inhibition in experiment [5] (setting [7]) is 14%; in experiment [5] (setting [8]), 29%; in experiment [5] (at 50.0 µM) it was 22.6%; in experiment [6] (setting [7]) it was 1%; in experiment [6] (setting [8]), 25%; in experiment [6] (at 50.0 µM) it was 40.8%.

As for `Cc1ccc2nc(N/N=C/c3cccc(C)n3)cc(C)c2c1`, the growth inhibition in experiment [1] (setting [7]) is 8%; in experiment [1] (setting [8]) it was 62%; in experiment [1] (at 50.0 µM), 89.3% (active); in experiment [2] (setting [7]) it was -2%; in experiment [2] (setting [8]), 37%; in experiment [2] (at 50.0 µM) it was 21.2%. In addition, the growth inhibition in experiment [3] (setting [7]) is 6%; in experiment [3] (setting [8]), 80% (active); in experiment [3] (at 50.0 µM) it was 89.8% (active); in experiment [4] (setting [7]), -8%; in experiment [4] (setting [8]) it was 61%; in experiment [4] (at 50.0 µM), 74.9% (active). The growth inhibition in experiment [5] (setting [7]) is -11%; in experiment [5] (setting [8]) it was 57%; in experiment [5] (at 50.0 µM), 73.1% (active); in experiment [6] (setting [7]) it was 4%; in experiment [6] (setting [8]) it was 64%; in experiment [6] (at 50.0 µM), 84.3% (active).

Turning to `C=CCN1/C(=C\C=C\c2ccc3cc(C)ccc3[n+]2CC=C)C=Cc2cc(C)ccc21`, the growth inhibition in experiment [1] (setting [7]) was 58%; in experiment [1] (setting [8]) it was 97% (active); in experiment [1] (at 50.0 µM) it was 90.5% (active); in experiment [2] (setting [7]) it was 63%; in experiment [2] (setting [8]), 99% (active); in experiment [2] (at 50.0 µM), 91.1% (active). The growth inhibition in experiment [3] (setting [7]) was 90% (active); in experiment [3] (setting [8]), 98% (active); in experiment [3] (at 50.0 µM), 92.6% (active); in experiment [4] (setting [7]), 78% (active); in experiment [4] (setting [8]), 98% (active); in experiment [4] (at 50.0 µM), 91.9% (active). For the same molecule, the growth inhibition is 83% (active) in experiment [5] (setting [7]); 98% (active) in experiment [5] (setting [8]); 91% (active) in experiment [5] (at 50.0 µM); 79% (active) in experiment [6] (setting [7]); 98% (active) in experiment [6] (setting [8]); 89.2% (active) in experiment [6] (at 50.0 µM).

Consider `CCc1c(O)sc2c(c1=O)C(=NCC(C)C)CC(C)(C)N2`, for which the growth inhibition in experiment [1] (setting [7]) is -5%; in experiment [1] (setting [8]) it was 5%; in experiment [1] (at 50.0 µM) it was 40.3%; in experiment [2] (setting [7]), 15%; in experiment [2] (setting [8]), 34%; in experiment [2] (at 50.0 µM) it was 24.1%. Further, the growth inhibition is 9% in experiment [3] (setting [7]); -4% in experiment [3] (setting [8]); 34.1% in experiment [3] (at 50.0 µM); -14% in experiment [4] (setting [7]); -7% in experiment [4] (setting [8]); 27.4% in experiment [4] (at 50.0 µM). Moreover, the growth inhibition in experiment [5] (setting [7]) was 2%; in experiment [5] (setting [8]), 4%; in experiment [5] (at 50.0 µM), 10.8%; in experiment [6] (setting [7]), -12%; in experiment [6] (setting [8]) it was -6%; in experiment [6] (at 50.0 µM), 53.9%.

Turning to `O=C(O)/C=C/C(=O)NNc1nc2ccccc2s1`, the growth inhibition in experiment [1] (setting [7]) is -4%; in experiment [1] (setting [8]) it was -1%; in experiment [1] (at 50.0 µM), 23.1%; in experiment [2] (setting [7]), -9%; in experiment [2] (setting [8]) it was 2%; in experiment [2] (at 50.0 µM), -5.25%. Further, the growth inhibition is 0% in experiment [3] (setting [7]); -25% in experiment [3] (setting [8]); 50.3% in experiment [3] (at 50.0 µM); -25% in experiment [4] (setting [7]); 1% in experiment [4] (setting [8]); 23.1% in experiment [4] (at 50.0 µM). In addition, the growth inhibition in experiment [5] (setting [7]) is -31%; in experiment [5] (setting [8]), -21%; in experiment [5] (at 50.0 µM), -13.2%; in experiment [6] (setting [7]) it was -7%; in experiment [6] (setting [8]), 20%; in experiment [6] (at 50.0 µM) it was 70.2% (active).

As for `O=C1C=CC(=Nc2ccc(O)c3ncccc23)c2cccnc21`, the growth inhibition in experiment [1] (setting [7]) was 34%; in experiment [1] (setting [8]), 92% (active); in experiment [1] (at 50.0 µM) it was 94% (active); in experiment [2] (setting [7]), 11%; in experiment [2] (setting [8]), 96% (active); in experiment [2] (at 50.0 µM), 95% (active). The growth inhibition is 29% in experiment [3] (setting [7]); 96% (active) in experiment [3] (setting [8]); 95.2% (active) in experiment [3] (at 50.0 µM); -1% in experiment [4] (setting [7]); 95% (active) in experiment [4] (setting [8]); 86.7% (active) in experiment [4] (at 50.0 µM). Moreover, the growth inhibition is 17% in experiment [5] (setting [7]); 94% (active) in experiment [5] (setting [8]); 95.6% (active) in experiment [5] (at 50.0 µM); 50% in experiment [6] (setting [7]); 95% (active) in experiment [6] (setting [8]); 92.4% (active) in experiment [6] (at 50.0 µM).

With `COc1ccc(Oc2c(OC)cc(NCCCCCNC(C)C)c3ncccc23)cc1`, the growth inhibition in experiment [1] (setting [7]) is 26%; in experiment [1] (setting [8]) it was 72% (active); in experiment [1] (at 50.0 µM), 91.9% (active); in experiment [2] (setting [7]) it was 13%; in experiment [2] (setting [8]) it was 52%; in experiment [2] (at 50.0 µM) it was 67.9%. In addition, the growth inhibition in experiment [3] (setting [7]) is 37%; in experiment [3] (setting [8]) it was 85% (active); in experiment [3] (at 50.0 µM), 93.7% (active); in experiment [4] (setting [7]), 19%; in experiment [4] (setting [8]) it was 48%; in experiment [4] (at 50.0 µM), 57.8%. In addition, the growth inhibition is 29% in experiment [5] (setting [7]); 69% in experiment [5] (setting [8]); 81% (active) in experiment [5] (at 50.0 µM); 19% in experiment [6] (setting [7]); 52% in experiment [6] (setting [8]); 89.8% (active) in experiment [6] (at 50.0 µM).

On to `CCOP(=O)(OCC)C(NC(=O)OCC(Cl)(Cl)Cl)n1nnc(C(=O)OC)c1C(=O)OC` (configuration not stated), for which the growth inhibition in experiment [1] (setting [7]) is -7%; in experiment [1] (setting [8]), 79% (active); in experiment [1] (at 50.0 µM), -8.8%; in experiment [2] (setting [7]), -4%; in experiment [2] (setting [8]), 46%; in experiment [2] (at 50.0 µM), 4.15%. In addition, the growth inhibition in experiment [3] (setting [7]) is -6%; in experiment [3] (setting [8]) it was 89% (active); in experiment [3] (at 50.0 µM), 10.6%; in experiment [4] (setting [7]), -3%; in experiment [4] (setting [8]) it was 69%; in experiment [4] (at 50.0 µM) it was 36.4%. The growth inhibition is -1% in experiment [5] (setting [7]); 92% (active) in experiment [5] (setting [8]); -0.7% in experiment [5] (at 50.0 µM); -1% in experiment [6] (setting [7]); 70% (active) in experiment [6] (setting [8]); -1.15% in experiment [6] (at 50.0 µM).

For `Oc1cc2ccccc2c2c1ccc1ccccc12`, the growth inhibition in experiment [1] (setting [7]) is -142%; in experiment [1] (setting [8]), 90% (active); in experiment [1] (at 50.0 µM), 84.5% (active); in experiment [2] (setting [7]), -35%; in experiment [2] (setting [8]), 97% (active); in experiment [2] (at 50.0 µM) it was 77.8% (active). Besides, the growth inhibition in experiment [3] (setting [7]) was -52%; in experiment [3] (setting [8]), 95% (active); in experiment [3] (at 50.0 µM), 86.7% (active); in experiment [4] (setting [7]), -55%; in experiment [4] (setting [8]), 95% (active); in experiment [4] (at 50.0 µM), 67.8%. The growth inhibition in experiment [5] (setting [7]) was -55%; in experiment [5] (setting [8]) it was 94% (active); in experiment [5] (at 50.0 µM) it was 84% (active); in experiment [6] (setting [7]) it was -94%; in experiment [6] (setting [8]), 92% (active); in experiment [6] (at 50.0 µM), 77.3% (active).
